Laboratory results: PubChem BioAssay
Activity calls are given as the source filed them.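 Rule for the calls, unless noted: active = visual image review flags a hit and inhibition of aggregation exceeds 20%; inconclusive = visual hit but inhibition at or below 20%; inactive = no hit on visual image review.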

Legend:
[1] = inhibitors of TNFa-induced NFkB p65 translocation, primary screen, imaging, HUVEC, MLSMR starter and 10KST1 sets (AID 438;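 active = inhibition above 20% together with a positive visual image hit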;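 note: compound added about 3h40 before a 20 min TNFalpha stimulation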;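 for inhibition: signal is the nuclear over cytoplasmic p65 intensity ratio per well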); details: HUVEC TNFa-induced p65 nuclear translocation; cell count: measured here: nuclei count (cytotoxicity indicator), at 2.08 µM; inhibition: at 2 µM, stronger effect = higher value, 0% TNFa-plus-vehicle, 100% no-TNFa wells
[2] = inhibitors of mutant huntingtin aggregation, primary screen, imaging, exon1htt(103Q)mCFP cells, high-content imaging (AID 483); details: exon1htt(103Q)mCFP cell line, aggregate imaging, at 2 µM; inhibition of aggregation: stronger effect = higher value; nuclei count: measured here: cell count, toxicity;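 note: compound exposure lasted 3 days before fixation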;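 for nuclei count: percent of the per-plate median nuclei count of sample wells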
[3] = inhibitors of E-selectin induction by TNFa, primary screen, imaging, HUVEC, immunofluorescence, MLSMR starter and 10KST1 sets (AID 487;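 active = visually confirmed hit in the image check and inhibition above 20%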;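 for inhibition: signal is fraction of cell area covered by stained E-selectin grains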;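 for nuclei count: 100% = median nuclei count of all wells on the same plate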); details: HUVEC TNFalpha-induced E-selectin immunofluorescence imaging, at 2 µM; inhibition: stronger effect = higher value; nuclei count: measured here: cell number, toxicity
[4] = target: Voltage-gated potassium channel subunit beta-2 (Rattus norvegicus) (UniProt P62483); experiment: KvBeta enzyme negative modulators, primary screen, biochemical, NADPH fluorescence (AID 622;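 active = fluorescence slope higher than the sample average by over 3 SD, cut at about -0.22 in these data, passing the limit was not always enough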;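 note: slope of raw intensity against log time taken from 70 to 1610 s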); details: recombinant KvBeta, 4-cyanobenzaldehyde reduction, at 10 µM, stronger effect = higher value
Sequence of Voltage-gated potassium channel subunit beta-2 (Rattus norvegicus) (P62483 whole entry, looked up): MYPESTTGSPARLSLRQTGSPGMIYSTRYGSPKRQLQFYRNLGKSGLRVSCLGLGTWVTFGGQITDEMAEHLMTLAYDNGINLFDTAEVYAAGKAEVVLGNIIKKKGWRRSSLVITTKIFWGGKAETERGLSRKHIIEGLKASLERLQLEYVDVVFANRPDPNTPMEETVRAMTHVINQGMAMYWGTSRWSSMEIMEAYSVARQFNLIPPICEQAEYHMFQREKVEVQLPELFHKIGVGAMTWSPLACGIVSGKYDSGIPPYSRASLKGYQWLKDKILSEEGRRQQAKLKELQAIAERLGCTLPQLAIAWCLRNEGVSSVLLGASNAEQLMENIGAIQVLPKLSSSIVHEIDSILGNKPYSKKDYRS

[5] = target: Voltage-gated potassium channel subunit beta-2 (Rattus norvegicus) (UniProt P62483); experiment: KvBeta positive modulators, primary screen, biochemical, NADPH fluorescence (AID 623;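 active = NADPH fluorescence slope more negative than the mean of all samples by about 3 SD, 99.7% confidence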;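 note: fluorescence intensity change per second fitted from 20 to 320 s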); details: Recombinant KvBeta, NADPH fluorescence decrease slope, 10 min; at 10 µM; stronger effect = lower value
[6] = target: Alpha-2C adrenergic receptor (Homo sapiens) (UniProt P18825); experiment: modulators of alpha2C/GIRK thallium flux, primary screen, cell-based, HEK293 alpha2C/GIRK1/2 (AID 624;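 active = fluorescence slope after compound addition differing from the mean of all screened samples at 99.7% confidence, in either direction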;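 note: slope of fluorescence ratio to pre-addition baseline per second over 15 to 24 s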); details: thallium flux BTC fluorescence, at 10 µM, actives lie on both sides
Sequence of Alpha-2C adrenergic receptor (Homo sapiens) (P18825 whole entry, looked up): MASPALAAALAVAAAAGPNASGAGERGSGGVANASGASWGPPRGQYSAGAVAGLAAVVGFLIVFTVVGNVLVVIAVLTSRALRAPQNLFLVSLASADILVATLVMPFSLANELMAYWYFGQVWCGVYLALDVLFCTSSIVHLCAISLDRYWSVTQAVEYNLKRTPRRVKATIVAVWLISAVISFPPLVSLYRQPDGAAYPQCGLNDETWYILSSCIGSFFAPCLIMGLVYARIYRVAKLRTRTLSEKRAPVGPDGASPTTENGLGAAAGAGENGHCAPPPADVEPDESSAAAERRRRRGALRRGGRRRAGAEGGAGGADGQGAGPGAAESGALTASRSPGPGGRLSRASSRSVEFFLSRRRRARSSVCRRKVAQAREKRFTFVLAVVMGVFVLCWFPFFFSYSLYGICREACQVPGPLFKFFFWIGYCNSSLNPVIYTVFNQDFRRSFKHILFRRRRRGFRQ

[7] = inhibitors of Sendai virus-induced IRF3 signaling, primary screen, TLR/RLR signaling modifier project, cell-based, Sendai virus stimulus, luciferase, 10K MLSCN set (AID 602276;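 active = inhibition at or above 50% at 10 µM; inactive = inhibition below 50%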;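 note: firefly luciferase from ISG56 promoter only with Renilla not read in this screen; 0% = Sendai virus plus DMSO and 100% = medium plus DMSO without virus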); details: HEK293 RL24 IRF3 luciferase reporter, at 10 µM, stronger effect = higher value
[8] = inhibitors of poly I:C-induced TLR3 signaling, primary screen, cell-based, poly I:C stimulus, luciferase, 10K MLSCN set (AID 602277;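 active = inhibition of the reporter signal at or above 50%; inactive = inhibition below 50%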); details: HEK293-TLR3 RL24 IRF3 luciferase reporter, at 10 µM, stronger effect = higher value

Row | Structure (SMILES) | cell count [1] | inhibition [1] | inhibition of aggregation [2] | nuclei count [2] [%] | inhibition [3] | nuclei count [3] [%] | fluorescence slope [4] | NADPH fluorescence slope [5] | slope [6] | inhibition [7] | inhibition [8]
1 | Clc1cc2c(c(Cn3cnc4ccccc43)c1)OCOC2 | 566 | 7.5% (inactive) | 11.8% (inactive) | 77.2 | 4.1% (inactive) | 89.8 | -0.595 (inactive) | -3e-05 (inactive) | 0.00307 (inactive) | 7.15% (inactive) | -9.55% (inactive)
2 | Cc1ccc(-c2ccc(=O)n(CC(=O)NCCCN3CCCCC3C)n2)cc1 (configuration not stated) | 397 | 5% (inactive) | 3% (inactive) | 98.2 | 14.8% (inactive) | 96 | -0.497 (inactive) | -1.9e-05 (inactive) | 0.0058 (inactive) | 11.3% (inactive) | 21.8% (inactive)
3 | CCOC(=O)Cn1c(CN(C)Cc2ccccc2)nc2c1c(=O)n(C)c(=O)n2C | 241 | 6.8% (inactive) | 6.2% (inactive) | 92.6 | 26.4% (inactive) | 94.7 | -0.278 (inactive) | -3.7e-05 (inactive) | 0.00521 (inactive) | 13.2% (inactive) | 10.8% (inactive)
4 | CCOC(=O)C1=C(C)Nc2nc(SCC(=O)OC)nn2C1c1cc(F)cc(F)c1 (configuration not stated) | 432 | -15.7% (inactive) | -6.3% (inactive) | 96.1 | 1% (inactive) | 96 | -0.592 (inactive) | -3.9e-05 (inactive) | 0.00688 (inactive) | 2.11% (inactive) | 8.56% (inactive)
5 | CNC(=O)c1ccsc1NC(=O)CN1C(=O)CCC1=O | 469 | -5.4% (inactive) | 10.7% (inactive) | 90.3 | 4.8% (inactive) | 113 | -0.451 (inactive) | -5.2e-05 (inactive) | 0.00494 (inactive) | 6.37% (inactive) | 28.8% (inactive)
6 | CC(C)c1nnc(NC(=O)c2ccc(N3C(=O)CCC3=O)cc2)s1 | 627 | -8% (inactive) | 13.9% (inactive) | 110 | -36.4% (inactive) | 119 | -0.407 (inactive) | 9.4e-07 (inactive) | 0.00608 (inactive) | 4.17% (inactive) | -7.88% (inactive)
7 | COCCNC(=O)c1cc(-c2cccs2)on1 | 793 | -4% (inactive) | -19.1% (inactive) | 116 | -46.8% (inactive) | 126 | -0.587 (inactive) | 6.5e-06 (inactive) | 0.00598 (inactive) | -27.2% (inactive) | -253% (inactive)
